Drawing on PubChem BioAssay (EPA / NIEHS), this text covers AC50 and outcome for 16 compounds.

Calls of active or inactive are those of the source. Rule for the calls: active = hit-call score of the fitted dose curve at least 0.9, where 1 is the maximum; inactive = score below 0.9.

The term AC50 denotes the concentration at which the activity in the assay is half-maximal.

What all share (conditions): mRNA level, 48 h; actives raise or lower the signal
Read-out in one assay: CYP4A11 (gene 1579)
Kind of assay: LTEA_HepaRG_CYP4A11: Life Technologies and Expression Analysis (LTEA) Assay for CYP4A11 using HepaRG (AID 2283486). Summed up:
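Readout is CYP4A11 mRNA induction or suppression (qRT-PCR, ACTB/GAPDH/POLR2A normalization) in human HepaRG cells after 48 h chemical treatment, concentrations to 100 uM in 0.5% DMSO, fitted bidirectionally against vehicle.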

Read-out in assay [1]: Cytochrome P450 3A4 (Homo sapiens) (UniProt P08684)
Nature of the assay: LTEA_HepaRG_CYP3A4: Life Technologies and Expression Analysis (LTEA) Assay for CYP3A4 using HepaRG (AID 2283487). A digest of the protocol:
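Differentiated HepaRG cells, plated 48 h, then dosed 48 h in serum-free induction medium with 0.5% DMSO, 8 half-log concentrations up to 100 uM, duplicate. CYP3A4 mRNA by qRT-PCR, normalized to ACTB/GAPDH/POLR2A; bidirectional fit versus DMSO.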

Read-out in assay [2]: DNA damage-inducible transcript 3 (DDIT3), DDIT3 (gene 1649)
Nature of the assay: LTEA_HepaRG_DDIT3: Life Technologies and Expression Analysis (LTEA) Assay for DNA damage-inducible transcript 3 (DDIT3) using HepaRG (AID 2283488). A digest of the protocol: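 Changes in DDIT3 transcript, in either direction relative to 0.5% DMSO vehicle, were quantified by TaqMan qRT-PCR after 48 h chemical exposure of HepaRG cells at 8 concentrations, maximum 100 uM.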

Read-out in assay [3]: Pro-epidermal growth factor (Homo sapiens) (UniProt P01133)
Kind of assay: LTEA_HepaRG_EGF: Life Technologies and Expression Analysis (LTEA) Assay for Epidermal growth factor (EGF) using HepaRG (AID 2283489). A digest of the protocol:
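EGF expression changes in human HepaRG cells are scored by bidirectional fitting relative to 0.5% DMSO controls. Chemicals are tested at eight half-log concentrations up to 100 uM for 48 h in serum-free induction medium.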

Read-out in assay [4]: Early growth response protein 1 (EGR1) transcription factor, EGR1 (gene 1958)
Nature of the assay: LTEA_HepaRG_EGR1: Life Technologies and Expression Analysis (LTEA) Assay for Early growth response protein 1 (EGR1) transcription factor using HepaRG (AID 2283490). Summed up:
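Differentiated HepaRG cells in serum-free induction medium exposed 48 hours, duplicate, to 8 half-log concentrations up to 100 uM in 0.5% DMSO. EGR1 mRNA measured by TaqMan qRT-PCR, normalized to ACTB, GAPDH, POLR2A; bidirectional fit versus DMSO.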

Read-out in assay [5]: Ezrin (EZR), EZR (gene 7430)
Nature of the assay: LTEA_HepaRG_EZR: Life Technologies and Expression Analysis (LTEA) Assay for Ezrin (EZR) using HepaRG (AID 2283491). A digest of the protocol: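 EZR transcript levels came from Fluidigm qRT-PCR and were normalized to three housekeeping genes after 48 h chemical exposure of HepaRG cells. Dosing used an 8-point half-log series with a 100 uM top concentration in 0.5% DMSO, tested in duplicate; both directions were fitted versus vehicle.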

Read-out in assay [6]: Cytochrome P450 3A7 (Homo sapiens) (UniProt P24462)
Kind of assay: LTEA_HepaRG_CYP3A7: Life Technologies and Expression Analysis (LTEA) Assay for CYP3A7 using HepaRG (AID 2283492). Summed up: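 Cells were thawed, plated, cultured 48 h, then treated for a further 48 h with chemicals (eight-point half-log series from 100 uM, 0.5% DMSO). RNA was isolated and CYP3A7 expression quantified by qRT-PCR normalised to ACTB, GAPDH and POLR2A.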

Read-out in a further assay: CYP3A5 (gene 1577)
Nature of the assay: LTEA_HepaRG_CYP3A5: Life Technologies and Expression Analysis (LTEA) Assay for CYP3A5 using HepaRG (AID 2283493). A digest of the protocol: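 mRNA induction or loss of CYP3A5 assessed in HepaRG after 48 h dosing, 100 uM top concentration, duplicate wells; TaqMan qRT-PCR with ACTB, GAPDH, POLR2A normalization; 0.5% DMSO as negative control.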

Read-out in assay [7]: Fatty Acid-Binding Protein 1 (FABP1), FABP1 (gene 2168)
Kind of assay: LTEA_HepaRG_FABP1: Life Technologies and Expression Analysis (LTEA) Assay for Fatty Acid-Binding Protein 1 (FABP1) using HepaRG (AID 2283494). Summed up: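 Differentiated human HepaRG cells exposed 48 h in serum-free induction medium to eight half-log concentrations up to 100 uM (0.5% DMSO), duplicate. FABP1 mRNA by qRT-PCR, normalised to ACTB, GAPDH, POLR2A; bidirectional fitting against DMSO.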

Read-out in assay [8]: Cytochrome P450 4A22 (Homo sapiens) (UniProt Q5TCH4)
Nature of the assay: LTEA_HepaRG_CYP4A22: Life Technologies and Expression Analysis (LTEA) Assay for Cytochrome P450 4A22 (CYP4A22) using HepaRG (AID 2283495). Summed up:
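Cryopreserved HepaRG cells, plated and cultured 48 h, then switched to serum-free induction medium and treated 48 h (duplicates, up to 100 uM, half-log steps, 0.5% DMSO). Expression change of CYP4A22 was fitted bidirectionally against vehicle.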

Chain of Cytochrome P450 3A4 (Homo sapiens) (P08684 whole entry, looked up): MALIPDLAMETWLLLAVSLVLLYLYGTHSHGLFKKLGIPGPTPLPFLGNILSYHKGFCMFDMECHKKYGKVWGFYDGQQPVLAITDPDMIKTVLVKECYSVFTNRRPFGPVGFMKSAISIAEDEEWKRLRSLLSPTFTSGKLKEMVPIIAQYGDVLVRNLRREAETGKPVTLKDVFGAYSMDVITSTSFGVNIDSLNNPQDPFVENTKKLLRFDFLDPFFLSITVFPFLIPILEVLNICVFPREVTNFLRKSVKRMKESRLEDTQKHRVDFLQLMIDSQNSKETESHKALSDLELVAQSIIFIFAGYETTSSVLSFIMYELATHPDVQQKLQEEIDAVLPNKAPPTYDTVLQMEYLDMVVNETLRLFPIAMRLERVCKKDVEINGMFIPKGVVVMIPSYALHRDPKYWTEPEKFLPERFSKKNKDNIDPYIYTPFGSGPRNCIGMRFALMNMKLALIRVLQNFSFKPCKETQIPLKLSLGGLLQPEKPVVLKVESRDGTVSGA
Chain of Cytochrome P450 3A7 (Homo sapiens) (P24462 whole entry, looked up): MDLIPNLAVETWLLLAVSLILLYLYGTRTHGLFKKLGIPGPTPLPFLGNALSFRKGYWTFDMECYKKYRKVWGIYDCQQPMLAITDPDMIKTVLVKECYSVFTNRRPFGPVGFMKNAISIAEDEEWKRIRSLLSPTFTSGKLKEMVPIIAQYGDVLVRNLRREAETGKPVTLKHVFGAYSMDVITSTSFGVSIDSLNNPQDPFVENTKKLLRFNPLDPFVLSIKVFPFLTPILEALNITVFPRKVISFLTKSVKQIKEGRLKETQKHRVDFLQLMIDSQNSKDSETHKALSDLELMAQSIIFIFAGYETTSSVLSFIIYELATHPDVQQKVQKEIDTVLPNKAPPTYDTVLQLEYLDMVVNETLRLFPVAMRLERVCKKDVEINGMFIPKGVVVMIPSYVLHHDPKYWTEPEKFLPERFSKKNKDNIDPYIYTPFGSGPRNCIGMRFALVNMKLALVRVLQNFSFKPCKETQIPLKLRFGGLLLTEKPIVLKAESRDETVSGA

For `C[C@@H](Oc1ccc(CNC(=O)c2cccnc2Oc2ccc3c(c2)OCO3)c(F)c1)C(=O)O`, the results for the half-maximal activity concentration (AC50) (in the assay with CYP4A11 (gene 1579); in assay [7]; in [8]) were 28.5 µM (active), 50 µM (active) and 28.6 µM (active), respectively. Also, the call in [1], in assay [2], in assay [3], in assay [4], in assay [5] and in assay [6] was inactive. Also, the outcome in the assay with CYP3A5 (gene 1577) was inactive.

For `CCCCC(CC)C(=O)OCCOCCOCCOC(=O)C(CC)CCCC` (stereo not given), the AC50 with CYP4A11 (gene 1579) is 50 µM (active). The compound was called inactive in [1], in [2], in assay [3], in assay [4], in [5] and in assay [6]. The call (with CYP3A5 (gene 1577); in assay [7]; in [8]) was inactive.

Take `c1ccc2ncccc2c1`: the compound was classed as inactive (in the assay with CYP4A11 (gene 1579); in assay [1]; in assay [2]; in assay [3]; in assay [4]; in assay [5]). For the same compound, the compound was classed as inactive (in assay [6]; with CYP3A5 (gene 1577); in [7]; in assay [8]).

Consider `NC(=O)NN=Cc1ccc([N+](=O)[O-])o1`, for which the call (in the assay with CYP4A11 (gene 1579); in [1]; in [4]; in [5]; in [6]; with CYP3A5 (gene 1577)) was inactive. The outcome in assay [8] was inactive. Further, the concentration at half-maximal activity (AC50) in assay [3] is 50 µM (active); in [7] it was 25.7 µM (active).

With `OCCNCCO`, the compound was classed as inactive (with CYP4A11 (gene 1579); in assay [1]; in assay [2]; in [3]; in assay [4]; in [5]). Besides, the compound was classed as inactive (in [6]; in the assay with CYP3A5 (gene 1577); in assay [8]). Also, in [7], the half-maximal activity concentration (AC50) was 45.6 µM (active).

Turning to `OC[C@H]1O[C@@](CO)(O[C@H]2O[C@H](CO)[C@@H](O)[C@H](O)[C@H]2O)[C@@H](O)[C@@H]1O`, the compound was called inactive (with CYP4A11 (gene 1579); in assay [1]; in assay [2]; in [3]; in assay [4]; in [5]). Moreover, the result (in assay [6]; in the assay with CYP3A5 (gene 1577); in [7]; in [8]) was inactive.

Consider `c1ccc2c(c1)-c1cccc3c1c-2cc1ccccc13`, for which the concentration at half-maximal activity (AC50) was 26.1 µM (active) with CYP4A11 (gene 1579); 7.02 µM (active) in assay [1]; 7.35 µM (active) in [2]; 0.404 µM (active) in assay [4]; 13 µM (active) in assay [6]; 5.37 µM (active) with CYP3A5 (gene 1577). Further, the figures for the concentration at half-maximal activity (AC50) in [7] and in [8] were 19.1 µM (active) and 29.1 µM (active), respectively. Moreover, the compound was called inactive in [3].

Consider `COc1cc(C(C)C)c2c(c1)S(=O)(=O)N(COc1cc(=O)n3cccc(OCCN4CCCCC4)c3n1)C2=O`, for which the AC50 is 20.8 µM (active) with CYP4A11 (gene 1579); 20.8 µM (active) in assay [1]; 8.03 µM (active) in assay [3]; 15.4 µM (active) in [4]; 23.6 µM (active) in [6]; 20.9 µM (active) with CYP3A5 (gene 1577). For the same compound, the AC50 was 21.7 µM (active) in [7] and 20.9 µM (active) in [8]. In assay [5], the compound was called inactive.

On to `CC1(C)C(=O)N(Cl)C(=O)N1Cl`, for which the compound was called inactive (with CYP4A11 (gene 1579); in [1]; in assay [2]; in assay [3]; in [4]; in assay [5]). Further, the outcome (in [6]; with CYP3A5 (gene 1577); in assay [7]; in [8]) was inactive.

Consider `CCn1nc(C)c2c1C(=O)NCC(c1ccc(O)cc1)=N2`, for which the AC50 was 27.9 µM (active) with CYP4A11 (gene 1579), 29.9 µM (active) in [1], 34.1 µM (active) in assay [6] and 33.9 µM (active) in assay [8]. Further, the outcome (in assay [2]; in assay [3]; in assay [4]; in assay [5]; with CYP3A5 (gene 1577); in assay [7]) was inactive.

With `O=S1(=O)CCCO1`, the compound was classed as inactive (in the assay with CYP4A11 (gene 1579); in [1]; in assay [2]; in assay [3]; in assay [4]; in assay [5]). The result (in assay [6]; with CYP3A5 (gene 1577); in [7]; in assay [8]) was inactive.

For `CCCOc1ccc(S(=O)(=O)N2CCN(CC)CC2)cc1-c1nc2c(CC)n(Cc3ccccn3)nc2c(=O)[nH]1`, the AC50 with CYP4A11 (gene 1579) is 30.9 µM (active); in assay [1] it was 2.11 µM (active); in [6] it was 1.22 µM (active); in [7] it was 12.1 µM (active); in assay [8], 9.92 µM (active). Also, the compound was called inactive (in assay [3]; in [4]; in [5]; with CYP3A5 (gene 1577)).

With `O=S(=O)(O)c1ccc(N=Nc2c(O)ccc3cc(S(=O)(=O)O)ccc23)cc1`, the call (with CYP4A11 (gene 1579); in assay [1]; in [2]; in assay [3]; in [4]; in assay [5]) was inactive. Besides, the compound was called inactive (in [6]; with CYP3A5 (gene 1577); in [7]; in [8]).

On to `Cc1nc(-c2ccccn2)ncc1C(=O)Nn1cc(C)c2cc(F)ccc21`, for which the AC50 with CYP4A11 (gene 1579) was 59.4 µM (active); in assay [1], 1.57 µM (active); in assay [6] it was 0.945 µM (active); in assay [7], 6.97 µM (active); in assay [8], 51.4 µM (active). Also, the compound was classed as inactive (in assay [2]; in assay [3]; in [4]; in [5]; in the assay with CYP3A5 (gene 1577)).

`NC(=O)N(O)[C@@H]1COc2cc(OCc3ccccc3)ccc21`: the compound was classed as inactive (with CYP4A11 (gene 1579); in [1]; in assay [2]; in [3]; in assay [4]; in [5]). In addition, the outcome (in assay [6]; with CYP3A5 (gene 1577); in assay [7]; in [8]) was inactive.

With `CCCCCCCCCC`, the result (with CYP4A11 (gene 1579); in assay [1]; in assay [3]; in [4]; in assay [5]; in assay [6]) was inactive. For the same compound, the result (in the assay with CYP3A5 (gene 1577); in assay [7]; in assay [8]) was inactive.
